In PubChem BioAssay (Tox21):
Calls of active or inactive are those of the source. The call rests on the fitted dose curve; in most records, active means well fitted curve in the direction sought with a large enough effect in the repeat runs; inconclusive means weak or mixed curves; inactive means flat fitted curve, though single readings scatter.

Assay: qHTS assay to test for compound auto fluorescence at 590 nm (red) in HEK293 cells (AID 720679)
Conditions: red autofluorescence 540/590 nm; series mostly up to 46 µM
From the text: National Center for Advancing Translational Sciences [NCATS]
NIH Chemical Genomics Center [NCGC]
U.S. Environmental Protection Agency [EPA]
National Institutes of Environmental Health Sciences [NIEHS]
National Toxicology Program [NTP]
U.S. Food and Drug Administration [FDA]
Compound auto fluorescence often interferes with screening of the compound library against various biological targets and signaling pathways. Some of these compounds may have fluorophoric properties. Such properties may interfere with the assay outputs resulting in false positives and/or negatives. To decrease such complications and ensure the compound activities are relevant in terms of biological response, the Tox21 10K compound library was screened for auto fluorescence.
From the fluorophores used as reporter signals in our screening assays, the auto fluorescence equivalencies of compounds against three fluorophores have been evaluated: Triamterene, Fluorescein and Rose Bengal sodium for blue, green and red fluorescence, respectively. The fluorescence intensities were measured using Excitation/Emission wavelengths at 405/460nm, 485/535nm and 540/590nm for blue, green and red labels, respectively. This assay includes the red fluorescence data.
Tox21 Assay Protocol Summary:
2,000 HEK293 cells in 5 uL of culture medium containing 10% dialyzed FBS per well were dispensed into black wall/clear bottom 1536-well plates using a Multidrop Combi Dispenser (Thermo Scientific). The assay plates were incubated for 4-5 hr at 37C to allow cell attachment to the well bottom, followed by the transfer of 23 nL compound or DMSO vehicle by a pintool work station (Kalypsys, San Diego, CA). After the assay plates were incubated overnight at 37C and 5% CO2, fluorescence intensities in the assay plates were measured by an Envision (PerkinElmer, Shelton, CT) plate reader using three labels for measuring blue, green and red fluorescence at […] 460, 535 and 590nm respectively.

| SMILES | outcome |
| --- | --- |
| CCCC(=O)O[C@]1(C(=O)CO)CC[C@H]2[C@@H]3CCC4=CC(=O)CC[C@]4(C)[C@H]3[C@@H](O)C[C@@]21C | inactive |
| O=C(O)CN(CCOCCOCCN(CC(=O)O)CC(=O)O)CC(=O)O | inactive |
| O=C1CC2CC1C1CCCC21 (stereo not given) | inactive |
| CC(=O)OCC(CCn1cnc2cnc(N)nc21)COC(C)=O | inactive |
| CCC=O | inactive |
| CCCCCCCCCCCC | inactive |
| N[C@H]1CN(c2c(F)cc3c(=O)c(C(=O)O)cn(C4C[C@H]4F)c3c2Cl)CC12CC2 (stereo not given in full) | inactive |
| CO/N=C(/C(=O)N[C@@H]1C(=O)N2C(C(=O)OCOC(=O)C(C)(C)C)=C(C)CS[C@H]12)c1csc(N)n1 | inactive |
| N=C(N)c1ccc2cc(OC(=O)c3ccc(N=C(N)N)cc3)ccc2c1 | inactive |
| O=C1CCCN1C1CCCCC1 | inactive |
| CC(=O)N(CC(O)CO)c1c(I)c(C(=O)NCCO)c(I)c(C(=O)NCC(O)CO)c1I (stereo not given) | inactive |
| COc1ccccc1OCC(O)CN1CCN(CC(=O)Nc2c(C)cccc2C)CC1 (stereo not given) | inactive |
| O=C[C@H](O)[C@@H](O)[C@H](O)[C@H](O)CO | inactive |
| OCCCC1CCCCC1 | inactive |
| COC(=O)C1=C(C)NC(C)=C(C(=O)OC)C1c1ccccc1[N+](=O)[O-] | inactive |
| C=COCC1CCC(CO)CC1 (stereo not given) | inactive |
| CO[C@]12C[C@@H](COC(=O)c3cncc(Br)c3)CN(C)[C@@H]1Cc1cn(C)c3cccc2c13 | inactive |
| COc1cc(C(=O)N2CCCCCCC2)cc(OC)c1OC | inactive |
| COC(=O)c1c(Cl)c(Cl)c(C(=O)OC)c(Cl)c1Cl | inactive |
| CCOC(=O)c1cccc(N)c1 | inactive |

| SMILES | outcome |
| --- | --- |
| Nc1nc2c(ncn2COC(CO)CO)c(=O)[nH]1 | inactive |
| COC(C)(C)CCCC(C)CC=O (stereo not given) | inactive |
| CCc1ccc(O)c(OC)c1 | inactive |
| Nc1c[n+](N2CCOCC2)no1 | inactive |
| O=C(O)c1ccccc1OP(=O)(O)O | inactive |
| CC(C)(c1ccc(O)cc1)c1ccc(O)cc1 | inactive |
| CC(=O)OCC(=O)[C@@]1(O)CC[C@H]2[C@@H]3CCC4=CC(=O)CC[C@]4(C)[C@H]3C(=O)C[C@@]21C | inactive |
| CN1CCN(c2cc3c(cc2F)c(=O)c(C(=O)O)cn3-c2ccc(F)cc2)CC1 | inactive |
| c1ccc([C@H]2CN3CCSC3=N2)cc1 | inactive |
| Cc1c(NC(C)C)c(=O)n(-c2ccccc2)n1C | inactive |
| C=C[Si](OC(=C)C)(OC(=C)C)OC(=C)C | inactive |
| CCOC(=O)CCC(C)=O | inactive |
| CC/C=C\CC/C=C/CO | inactive |
| O=C(CCCN1CCC(O)(c2cccc(C(F)(F)F)c2)CC1)c1ccc(F)cc1 | inactive |
| CN(C(=O)c1c(O)c2ccccc2n(C)c1=O)c1ccccc1 | inactive |
| Nc1ccc(S(=O)(=O)Nc2ccnn2-c2ccccc2)cc1 | inactive |
| COc1ccc(CCN(C)CCCC(C#N)(c2cc(OC)c(OC)c(OC)c2)C(C)C)cc1OC (stereo not given) | inactive |
| CC(C)CNCC(C)C | inactive |
| Cn1c(N)c(N=O)c(=O)n(C)c1=O | inactive |
| CCOc1ccc(C(=O)OCCN(CC)CC)cc1 | inactive |
